The full list was thinned out, with hits kept by preference.
S1P2 antag: antagonists of human S1P2 receptor | cell-based S1P2 antagonist assay, inhibition at 5 uM | inhibition, % at 5 µM | 0.21% of 97,000 active | O95136; in the data active means inhibition above about 45%;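 further: CRE beta-lactamase reporter cells expressing human S1P2 stimulated with S1P; 0% = agonist at EC80 alone and 100% = agonist plus reference antagonist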
Target sequence (O95136 whole entry, looked up): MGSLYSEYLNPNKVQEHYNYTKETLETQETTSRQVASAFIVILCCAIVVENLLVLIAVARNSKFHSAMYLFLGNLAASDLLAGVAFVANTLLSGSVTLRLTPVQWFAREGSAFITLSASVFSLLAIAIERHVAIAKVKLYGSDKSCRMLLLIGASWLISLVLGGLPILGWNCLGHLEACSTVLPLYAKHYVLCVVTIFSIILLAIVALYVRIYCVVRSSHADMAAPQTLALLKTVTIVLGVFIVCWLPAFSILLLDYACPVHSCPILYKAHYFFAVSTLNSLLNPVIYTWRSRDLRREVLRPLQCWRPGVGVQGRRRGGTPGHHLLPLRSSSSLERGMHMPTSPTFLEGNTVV
GALR2 blocker: GALR2 (human) receptor antagonism; O43603; GALR2-expressing cells, antagonist mode; inhibition, % at 4 µM; 0.39% of 140,000 active; AID 828; in the data active means inhibition above about 27%;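 further: cells stimulated with galanin 1-16 at roughly its EC80; 0% = agonist challenge control and 100% = basal control without agonist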
PostGolgi ctrl: growth of the yeast control strain, post-Golgi counter-screen | 5% of 98,000 active | efflux-deficient yeast background strain, growth absorbance A615, 16 h | inhibition, % at 10 µM | AID 738
PostGolgi yeast: growth inhibition of a yeast mutant, post-Golgi transport screen; post-Golgi transport phenotypic cell assay; inhibition, % at 10 µM; 0.9% of 98,000 active; AID 739;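 further: yeast cells grown in 1536-well plates; yeast grown about 18 h at 30C before absorbance read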
S1P2 agonist: activates the human S1P2 receptor; O95136; 0.46% of 97,000 active; activation, % at 4.5 µM; S1P2-expressing cell line, agonist reporter read-out; in the data active means activation above about 16%;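 further: 0% = vehicle low control and 100% = maximal reference agonist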
GALR2 agonist: activates the human galanin receptor 2; activation, % (concentration not given with the values); GALR2-expressing cells, agonist activation read-out; 0.48% of 140,000 active; in the data active means activation above about 5%, passing the limit was not always enough;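 further: 0% = vehicle buffer wells and 100% = reference agonist at full effect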
Active calls of the source: *; x = no result given. Unless noted, no stated cut-off is given here; in the data, active means inhibition above about 30%; inactive means the rest.

SMILES | S1P2 antag | GALR2 blocker | PostGolgi ctrl | PostGolgi yeast | S1P2 agonist | GALR2 agonist
O=C(CCCOc1ccccc1)N1CCN(c2ccccn2)CC1 | 2.4 | 8.1 | 13.7 | -8.2 | -4.7 | -4.0
O/N=C(\c1ccc(Cl)cc1Cl)c1ncc(C(F)(F)F)cc1Cl | -7.8 | -3.4 | 59.2* | -0.2 | 0.8 | -3.4
CCN(CC)S(=O)(=O)c1ccc2oc(C(=O)NCC3COc4ccccc4O3)c(C)c2c1 (configuration not stated) | x | 2.5 | 34.8* | -9.6 | x | -0.9
Cc1onc(-c2ccccc2)c1C(=O)NNC(=S)NC(=O)/C=C/c1cccs1 | x | 10.2 | x | x | x | -2.4
CC(C)Cc1ccc(/C=C/C(=O)NC2CC2)cc1 | x | 4.5 | x | x | x | -1.2
COc1ccc(/C=C/C(=O)OCC(=O)Nc2ccc(Cl)c(S(=O)(=O)N(C)C)c2)cc1OC | x | 12.2 | x | x | x | -1.5
Cc1cccc(-n2c(N)c(-c3nc4ccccc4n3C)c3nc4ccccc4nc32)c1 | x | 10.6 | x | x | x | 0.4
Clc1ccc(-n2nnnc2SCc2c(-c3ccccc3)nc3sccn23)cc1 | 10.5 | 13.2 | 34.7* | 1.0 | -5.7 | -1.7
CC(C)Cn1cnc2c(c(-c3ccccc3)c(-c3ccccc3)n2Cc2ccco2)c1=N | 29.8 | 6.8 | 62.2* | 83.4* | -3.0 | -0.1
O=C(CCN1C(=O)C2C3CC(C(Br)C3Br)C2C1=O)OCC(=O)c1ccccc1 (configuration not stated) | x | -2.0 | x | x | x | 0.4
N#C/C(=C\c1ccc(Cl)cc1)c1nc2ncccc2[nH]1 | -6.1 | -8.1 | 47.7* | 26.7 | 1.9 | -0.2
O=C1CCCc2c1cc(-c1ccccc1)n2-c1ccccc1 | 8.4 | -3.4 | 51.4* | -4.7 | -8.1 | -1.5
CCC(C)(C)NC(=O)/C=C/c1cccs1 | x | -9.4 | x | x | x | -0.8
CS(=O)(=O)N(CC(=O)N1CCN(c2ccccc2)CC1)c1ccccc1Cl | -18.2 | -1.9 | x | x | -5.7 | -2.5
O=S(=O)(NNc1ccc(Cl)nn1)c1ccc(F)cc1 | x | 3.9 | x | x | x | -0.1
COc1ccc(OC)c(N(CC(=O)Nc2ccc(NC(C)=O)cc2)S(C)(=O)=O)c1 | 11.8 | 5.6 | 30.6* | 5.2 | -2.6 | -2.2
CCC(C)[C@H](NC(=O)Nc1cccc(Br)c1)C(=O)OC (some centres not stated) | x | -2.3 | x | x | x | -1.4
CCC(SC1=NCCS1)C(=O)Nc1ccc(S(N)(=O)=O)cc1 (configuration not stated) | x | 4.2 | x | x | x | -0.8
O=C1C2C(C(=O)N1/N=C/c1ccc(N3CCCCC3)o1)C1C=CC2C12CC2 (configuration not stated) | x | 14.5 | x | x | x | -1.6
COC(=O)c1cc(NC(=O)CC2SC(=Nc3ccccc3)N(CCc3c[nH]c4ccccc34)C2=O)cc(C(=O)OC)c1 (configuration not stated) | -9.6 | -7.9 | 5.8 | 1.0 | -7.7 | -0.8
CCn1c(SCC(=O)O)nnc1C1CCCCC1 | 10.1 | -4.8 | 31.2* | 11.6 | -1.3 | -0.2
Cc1ccc2[nH]c3c(c2c1)CCC3=O | -18.6 | 4.5 | 5.2 | 1.1 | -1.7 | 0.0
Cc1ccccc1NC(=O)c1sc(Cl)nc1-c1ccccc1 | 27.5 | 5.5 | 39.2* | -9.9 | -5.3 | -1.1
Cn1c(SCC(=O)c2ccc(F)cc2)nnc1-c1cnccn1 | 4.2 | 0.2 | 39.0* | 5.5 | -4.7 | 0.3
CCOc1cnc(-c2ccc(OC)cc2)o1 | 2.0 | 1.7 | 12.6 | 31.2* | -5.6 | -1.8
SMILES | S1P2 antag | GALR2 blocker | PostGolgi ctrl | PostGolgi yeast | S1P2 agonist | GALR2 agonist
C/C(=N/Nc1ccc(C(=O)O)cc1)c1ccc(O)c(O)c1O | x | 0.7 | x | x | x | 0.1
CCCS(=O)(=O)c1nnnn1-c1cccc(OC)c1 | x | 84.4* | 29.1 | 54.9* | x | -1.4
S=C(NCc1ccco1)Nc1ccc(Cl)cc1Cl | x | 6.9 | x | x | x | 0.2
CCn1c(=O)c(C(=O)CN2CCN(S(=O)(=O)c3cc(C)ccc3C)CC2)c(N)n(Cc2ccccc2)c1=O | x | 14.9 | x | x | x | -0.7
N#CCCn1cc(C(=O)Nc2ccccc2Br)c(-c2cc3ccccc3o2)n1 | x | -0.8 | x | x | x | 0.9
COc1ccc(NC(=O)c2ccc(CN3CCN(c4ccccc4)CC3)cc2)cc1 | 12.7 | -13.1 | 4.4 | 63.7* | -2.4 | -0.5
O=C(Nc1ccc(Cl)cc1)N(Cc1cccs1)Cc1cccs1 | -10.2 | -1.8 | 34.8* | 1.5 | -3.4 | -2.0
O=[N+]([O-])c1ccccc1NCCNc1ncc(C(F)(F)F)cc1Cl | 3.1 | 10.7 | 14.2 | 0.3 | -0.7 | -3.2
CCN(CCCNC(=O)CCc1nc(-c2ccc(C)cc2)no1)c1cccc(C)c1 | -3.6 | -3.0 | 35.7* | 7.9 | 1.4 | -1.1
c1cncc(-c2nc(N3CCCCCC3)c3ccccc3n2)c1 | -20.5 | -5.6 | 66.2* | -9.5 | -4.6 | 0.7
O=C(COC(=O)C1CCN(S(=O)(=O)c2ccccc2)CC1)NC(=O)c1ccc(OC(F)F)cc1 | x | 5.0 | x | x | x | -0.3
COC(=O)CSc1nc(N)c(C#N)c(-c2ccco2)c1C#N | -6.6 | 3.1 | 31.7* | -5.3 | -5.5 | 1.1
CCn1nnnc1SCC(=O)N1CCCc2ccccc21 | -3.0 | 11.6 | x | x | -5.4 | -1.2
Clc1ccccc1COc1ccc(/C=N/n2cnnc2)cc1 | x | 0.9 | x | x | x | -1.1
Cc1ccc(C(O)P(=O)(OC2CCCCC2)OC2CCCCC2)cc1 (configuration not stated) | -13.7 | -5.1 | 39.7* | 22.0 | -2.3 | -2.9
CN(C)c1nc(SCc2ccccc2Cl)nc2c1CCCC2 | -3.9 | -12.9 | 36.4* | 58.7* | -7.0 | -0.8
COc1ccc(CNC2CC(=O)N(C)C2=O)cc1 (configuration not stated) | x | 2.0 | 35.0* | 10.6 | x | -2.3
CCOc1cc(C=O)c(Br)cc1OC1CCCC1 | -7.0 | -5.9 | 17.5 | 7.7 | -1.6 | 0.5
Cc1[nH]nc2c1C(c1cc(Br)cs1)C(C#N)=C(N)O2 (configuration not stated) | x | 2.9 | x | x | x | -1.5
CC(C)c1ccc2c(c1)C(c1ccc(N3CCOCC3)cc1)=NNC(c1cccs1)=N2 | 11.1 | -2.3 | 42.2* | -1.4 | -8.2 | -2.2
CCOc1nc(-c2ccncc2)nc2ccccc12 | -28.1 | 3.3 | 34.5* | 5.0 | 1.5 | -1.3
O=C(OCC(=O)N1N=C(c2ccc(Cl)cc2)CC1c1ccco1)c1ccccc1O (configuration not stated) | -30.9 | -10.3 | 22.0 | -5.7 | -2.5 | 0.5
C[C@@H]1NC(=O)c2cc([N+](=O)[O-])cc(I)c2OCC[C@@H](C(N)=O)NC(=O)[C@H](CCC(=O)O)NC1=O | x | -0.2 | x | x | x | -1.4
